Rows were chosen to be rich in hits. Some 6.3% of all compounds tested hit in one or more screens of this group.
ATXN2 expr inh: inhibitors of ATXN2 expression; HEK-293 ATXN2-luciferase reporter, luminescence, 24 h; Potency, µM (series often up to 57 µM), usual class: inhibitors; actives 0.72% (n = 360,000); AID 1745845; note: nearly all actives have a fitted effect of over 55% in size
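ATXN2-luciferase reporter cells (luciferase flanked by upstream and downstream ATXN2 gene portions) were treated 24 h at 37 °C with compounds at up to 57 uM. SteadyGlo luminescence gave expression; GF-AFC fluorescence gave viability.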
HepG2 tox: kills HepG2 cells in TGF-b inhibitor counter-screen; HepG2 CAGA-GFP viability, ATP luminescence, 18 h; Potency, µM (top dose mostly 46.1 µM), most hits filed as cytotoxic; actives 0.76% (n = 410,000)
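CellTiter-Glo luminescence gave cytotoxicity after 18 hours at 37 degrees C. The cells were HepG2 CAGA-GFP in 1% FBS DMEM, stimulated with 500 pg/mL TGF-beta after compound addition. %Activity was normalised to no-cell wells (complete cell-killing) and DMSO (no toxicity), and curves were fitted and classified.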
RORgamma inh: ROR gamma (mouse) transcription inhibition | AID 2551 | Drosophila S2 Gal4-RORgamma UAS-luciferase reporter, 20 h | Potency, µM (highest dose often 53.6 µM), actives largely listed as inhibitors | actives 5.4% (n = 310,000) | P51450; note: nearly all actives have a fitted effect of over 60% in size
Target sequence (P51450 whole entry, looked up, the tested form may be a part): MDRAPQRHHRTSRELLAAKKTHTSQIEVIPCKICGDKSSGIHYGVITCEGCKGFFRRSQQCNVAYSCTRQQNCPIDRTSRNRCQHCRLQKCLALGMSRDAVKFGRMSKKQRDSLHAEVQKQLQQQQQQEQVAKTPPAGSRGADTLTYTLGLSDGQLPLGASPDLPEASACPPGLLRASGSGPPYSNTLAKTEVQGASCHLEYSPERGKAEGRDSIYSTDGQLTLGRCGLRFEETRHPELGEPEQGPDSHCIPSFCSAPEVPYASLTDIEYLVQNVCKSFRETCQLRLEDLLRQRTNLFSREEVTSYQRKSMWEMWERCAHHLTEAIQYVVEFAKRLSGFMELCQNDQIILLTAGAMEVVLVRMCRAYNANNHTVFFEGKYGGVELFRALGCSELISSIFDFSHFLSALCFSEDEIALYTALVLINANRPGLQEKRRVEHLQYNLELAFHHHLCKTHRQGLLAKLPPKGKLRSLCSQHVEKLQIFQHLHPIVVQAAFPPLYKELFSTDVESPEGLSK
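Schneider cells (Drosophila), stable Gal4 DBD–ROR gamma + UAS-luc; 1 hr cmpd preincubation; Cu2+ induction 700 uM final; 20 hr ambient; luminescence.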
S2 tox: cell viability loss in ATXN counter-screen; Potency, µM (top dose mostly 56.7 µM), most hits filed as cytotoxic; S2 cells (HEK-293 line with an ATXN2-luciferase reporter) viability, CellTiter-Fluor protease fluorescence, 24 h; actives 0.49% (n = 400,000); AID 651635; note: nearly all actives have a fitted effect of over 40% in size
VP16 counter: Gal4-VP16 reporter inhibition counter-screen; Drosophila S2 Gal4-VP16 UAS-luciferase, luminescence, 20 h; Potency, µM (doses to about 53.6 µM), most hits filed as inhibitors; actives 3.5% (n = 310,000);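 note: Gal4-VP16 expression switched on by copper sulfate through the metallothionein promoter; nearly all actives have a fitted effect of over 50% in size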
TGFb inhibitor: TGF-b pathway inhibition; actives 1.2% (n = 410,000); Potency, µM (top dose mostly 46.1 µM), most hits filed as inhibitors; HepG2 CAGA-GFP TGF-b/SMAD3 reporter, GFP fluorescence, 18 h; TGF-beta stimulated, 500 pg/mL final; note: nearly all actives have a fitted effect of over 65% in size
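GFP signal (ex488/em500-530) from TGF-beta-stimulated HEPG2 CAGA-GFP cells, 500 pg/mL final, 18 h at 37 degrees C in DMEM plus 1% FBS, normalized to unstimulated and DMSO-stimulated controls.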
Of the large screens only hits and unclear results are named; the others gave an inactive call; ! = not active in a repeat. Calls come from the whole dose curve; as a rule, active = well fitted curve in the direction sought with a large enough effect; inconclusive = small, poorly fitted or top-dose-only effect, or another doubt; inactive = no such curve, though single readings can be large; an effect the other way counts as inactive or inconclusive.

C=CCn1c(C(CC(C)C)CC(C)O)n[nH]c1=S (centres undefined)	RORgamma inh inconclusive
Cc1ccc(S(=O)(=O)N2CCCN(C(=O)c3ccc(-n4nccc4C)cc3)CC2)cc1	none (no result: RORgamma inh, VP16 counter)
COC(=O)c1ccc(C2NC(=S)N(c3ccccc3)C(C)=C2C(=O)Nc2ccccc2OC)cc1 (centres undefined)	RORgamma inh 10µM, VP16 counter inconclusive
O=C(/C=C/c1cccc(F)c1)c1ccc(N2CCOCC2)cc1	RORgamma inh inconclusive, VP16 counter 22µM, TGFb inhibitor 13µM
CCCN1C(=O)/C(=C/c2ccc3c(c2)OCO3)NC1=S	RORgamma inh 8.9µM, VP16 counter inconclusive
Nc1ccc(/C=C/c2ccc3ncccc3c2)cc1	HepG2 tox 7.1µM!, RORgamma inh inconclusive, VP16 counter inconclusive, TGFb inhibitor inconclusive (no result: ATXN2 expr inh)
S=C(Nc1cccnc1)NC1CCCCCCC1	RORgamma inh inconclusive, VP16 counter 22µM
Cc1cc2n(n1)CCCN2C(=O)Nc1ccc(F)c(Cl)c1	none (no result: RORgamma inh, VP16 counter)
Cn1c(SCc2ccc(C(F)(F)F)cc2)nc2c([nH]c3ccccc32)c1=O	none (no result: ATXN2 expr inh, RORgamma inh, S2 tox, VP16 counter)
CC(C)=CCC[C@](C)(O)C1CC[C@]2(C)[C@@H]1CC[C@@H]1[C@@]3(C)CCC(=O)C(C)(C)[C@@H]3CC[C@]12C (some centres undefined)	none (no result: ATXN2 expr inh, HepG2 tox, S2 tox, TGFb inhibitor)
Cc1cc(=O)n2[nH]c(-c3ccccc3)cc2n1	none
O=C(CC1(c2cccc(F)c2)CC(=O)N(Cc2cccnc2)C1=O)N1CCCCCCC1 (centres undefined)	none (no result: ATXN2 expr inh, HepG2 tox, RORgamma inh, VP16 counter, TGFb inhibitor)
Cc1cc(-c2nc3ccccc3s2)ccc1N	TGFb inhibitor inconclusive (no result: RORgamma inh, VP16 counter)
O=C(N/N=C/c1cc([N+](=O)[O-])ccc1O)C1C2CCCCC21 (centres undefined)	RORgamma inh 0.891µM, VP16 counter 2.82µM (no result: ATXN2 expr inh, HepG2 tox, S2 tox, TGFb inhibitor)
COc1ccc(NC(=S)Nc2ccc(OCc3ccccc3)cc2)c(OC)c1	RORgamma inh 7.1µM, VP16 counter 7.1µM, TGFb inhibitor inconclusive
COc1ncccc1-c1cc2nc(NCCNC(C)=O)n(C)c(=O)c2s1	none (no result: RORgamma inh, VP16 counter)
CC(=O)c1cn(CCOc2ccccc2C)c2ccccc12	RORgamma inh inconclusive, S2 tox inconclusive, VP16 counter 4.5µM
O=CNc1cc(-c2ccc(C(=O)NC3CC3)cc2)cn2c(-c3ccc(F)cc3)cnc12	ATXN2 expr inh inconclusive, S2 tox inconclusive (no result: RORgamma inh, VP16 counter)
COc1c(/C=N/NC(N)=S)c(C)nn1-c1ccccc1	RORgamma inh 7.1µM, VP16 counter inconclusive
COc1cc(O)ccc1-c1nc2ccc(Br)cn2c1Nc1ccccc1C	HepG2 tox 16µM, TGFb inhibitor inconclusive (no result: ATXN2 expr inh, RORgamma inh, S2 tox, VP16 counter)
Cc1cccc(C(=O)N2CCC(=O)N(C(COCc3cccc(C(F)(F)F)c3)Cc3ccccc3)CC2)c1 (centres undefined)	S2 tox 32µM, TGFb inhibitor inconclusive
O=C(NCCNCCO)C1(C(F)(F)F)CC(CCc2ccccc2)CCCO1 (centres undefined)	RORgamma inh inconclusive, VP16 counter inconclusive, TGFb inhibitor 4µM (no result: ATXN2 expr inh, S2 tox)
S=C(NCCCc1cnc[nH]1)NCCCN(CCc1ccccc1)c1ccc(Br)cn1	TGFb inhibitor inconclusive (no result: ATXN2 expr inh, RORgamma inh, S2 tox, VP16 counter)
CCN(CC)CCCNC(=O)c1oc2c(c1C)-c1nn(Cc3ccc(Cl)cc3)cc1CC2	HepG2 tox 13µM (no result: ATXN2 expr inh, RORgamma inh, S2 tox, VP16 counter)
C[C@@H](NC(=O)[C@@H]1Cc2ccccc2CN1C(=O)OC(C)(C)C)C(=O)NCC1CCCO1 (some centres undefined)	none
COc1ccc(C(=O)Nn2c(C)nc3ccccc3c2=O)cc1	none (no result: ATXN2 expr inh)
Cc1ccc(C(=O)/C=C/Nc2cccc(O)c2)cc1	RORgamma inh 2.2µM, VP16 counter 1µM
O=C(c1ccccc1)c1ccc(-c2ccc(O)cc2)cc1	RORgamma inh 3.5µM, VP16 counter 18µM
Cc1ccc(-n2cc(C(C)(C)C)[nH]c2=S)cc1	RORgamma inh 2.24µM, VP16 counter 6.31µM
COc1ccc(CCC(=O)NCCc2csc(-c3ccc(F)cc3)n2)cc1	TGFb inhibitor 8.9µM (no result: ATXN2 expr inh, RORgamma inh, S2 tox, VP16 counter)

Source: PubChem BioAssay (National Center for Advancing Translational Sciences (NCATS))
